Laboratory results reported in PubChem BioAssay (EPA / NIEHS).
The source made the active and inactive calls. Rule for the calls: active = hit-call score of the fitted dose curve at least 0.9, where 1 is the maximum; inactive = score below 0.9.

Legend:
[1] = ATG_CRE_CIS: Attagene CIS-FACTORIAL HepG2 Assay for human cAMP Responsive Element (CRE) binding protein 3 (AID 2282926); conditions: HepG2 CRE cis-reporter, Attagene multiplexed mRNA; actives raise or lower the signal
Outline: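 Liver-derived HepG2, transfected with a CRE-containing reporter panel, exposed 24 h; transcript levels sized and quantified by capillary electrophoresis of labelled amplicons; signal changes either way referenced to vehicle.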

[2] = target: CCAAT/enhancer-binding protein beta (Homo sapiens) (UniProt P17676); test: ATG_C_EBP_CIS: Attagene CIS-FACTORIAL HepG2 Assay for human CCAAT/Enhancer Binding Protein (C/EBP) beta (AID 2282927); conditions: HepG2 Attagene cis-factorial transcription factor reporter; actives raise or lower the signal
CCAAT/enhancer-binding protein beta (Homo sapiens), sequence (P17676 whole entry, looked up): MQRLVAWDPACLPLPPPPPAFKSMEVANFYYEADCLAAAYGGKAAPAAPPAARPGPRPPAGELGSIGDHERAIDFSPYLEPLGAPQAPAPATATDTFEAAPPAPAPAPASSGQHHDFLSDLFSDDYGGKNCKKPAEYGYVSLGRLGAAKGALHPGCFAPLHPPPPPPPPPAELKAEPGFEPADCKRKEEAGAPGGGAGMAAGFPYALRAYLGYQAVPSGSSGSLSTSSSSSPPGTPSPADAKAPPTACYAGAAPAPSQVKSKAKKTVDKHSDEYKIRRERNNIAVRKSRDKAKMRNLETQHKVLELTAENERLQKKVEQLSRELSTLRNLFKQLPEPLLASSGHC
Outline: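 Transiently transfected HepG2 (MRTU library, endogenous TF-driven promoters); 24 h dosing; total RNA → oligo(dT) RT → PCR → 6-FAM primer extension → HpaI digest → CE; fit bidirectionally vs DMSO.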

[3] = ATG_CMV_CIS: Attagene CIS-FACTORIAL HepG2 Assay for human CMV (Internal Marker) (AID 2282928); conditions: HepG2 CMV promoter reporter, transcription factor profiling; actives raise or lower the signal;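 note: endpoint acts as a background internal control marker rather than a target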
Outline: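 Reporter transcripts from transfected HepG2 cells are isolated after 24 h of chemical dosing, reverse-transcribed and amplified. Fragments labeled with 6-FAM are cut with HpaI and quantified by capillary electrophoresis; DMSO defines baseline.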

[4] = ATG_DR4_LXR_CIS: Attagene CIS-FACTORIAL HepG2 Assay for human Liver X Receptor (LXR), DR4 submotif (AID 2282929); conditions: HepG2 Attagene DR4 cis-reporter, mRNA transcription; actives raise or lower the signal
Outline: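 The endpoint is DR4-element-driven reporter transcripts after 24 h chemical exposure of transfected HepG2 cells. These were measured via RT-PCR and capillary electrophoresis, and gain or loss of signal was fitted relative to DMSO controls.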

[5] = target: Aryl hydrocarbon receptor (Homo sapiens) (UniProt P35869); test: ATG_Ahr_CIS: Attagene CIS-FACTORIAL HepG2 Assay for human Aryl Hydrocarbon Receptor (Ahr) (AID 2282930); conditions: HepG2 AhR cis-factorial reporter transcription; actives raise or lower the signal
Aryl hydrocarbon receptor (Homo sapiens), sequence (P35869 whole entry, looked up): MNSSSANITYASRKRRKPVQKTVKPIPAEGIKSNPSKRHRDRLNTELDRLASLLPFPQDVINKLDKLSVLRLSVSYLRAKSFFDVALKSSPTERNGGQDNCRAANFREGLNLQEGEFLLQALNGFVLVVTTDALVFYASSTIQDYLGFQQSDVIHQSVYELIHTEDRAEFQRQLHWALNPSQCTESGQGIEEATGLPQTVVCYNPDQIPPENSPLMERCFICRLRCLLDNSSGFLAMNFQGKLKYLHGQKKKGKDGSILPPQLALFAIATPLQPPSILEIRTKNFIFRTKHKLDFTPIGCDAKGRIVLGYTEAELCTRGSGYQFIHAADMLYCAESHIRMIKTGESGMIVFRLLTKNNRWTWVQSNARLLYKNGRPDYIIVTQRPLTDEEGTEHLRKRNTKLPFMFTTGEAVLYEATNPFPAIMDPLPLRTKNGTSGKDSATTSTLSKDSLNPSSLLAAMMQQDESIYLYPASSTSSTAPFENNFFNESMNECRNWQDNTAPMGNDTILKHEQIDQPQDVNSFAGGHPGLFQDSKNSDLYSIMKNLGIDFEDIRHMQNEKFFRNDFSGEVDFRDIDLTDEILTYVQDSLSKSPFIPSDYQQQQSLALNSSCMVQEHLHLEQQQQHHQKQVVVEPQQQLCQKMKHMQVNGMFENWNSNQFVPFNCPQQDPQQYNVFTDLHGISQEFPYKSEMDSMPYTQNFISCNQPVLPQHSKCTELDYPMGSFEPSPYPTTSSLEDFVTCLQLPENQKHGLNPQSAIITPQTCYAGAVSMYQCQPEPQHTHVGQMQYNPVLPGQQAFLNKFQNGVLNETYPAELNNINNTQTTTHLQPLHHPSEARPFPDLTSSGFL
Outline: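 Read-out: reporter mRNA quantified by RT-PCR with fluorescent primer extension and capillary electrophoresis. Human HepG2 liver cells carried transfected cis-promoter reporter units and were exposed to chemical for 24 h; gain or loss fitted relative to DMSO.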

[6] = ATG_AP_1_CIS: Attagene CIS-FACTORIAL HepG2 Assay for human Activator Protein 1 (AP-1) (AID 2282931); conditions: HepG2 Attagene cis-factorial AP-1 reporter mRNA; actives raise or lower the signal
Outline: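 Readout is reporter transcript level from endogenous transcription factor activity, quantified by RT-PCR with fluorescent primer extension and capillary electrophoresis. Transiently transfected HepG2 cells, 24 h exposure. Curves fitted both directions versus DMSO.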

[7] = ATG_AP_2_CIS: Attagene CIS-FACTORIAL HepG2 Assay for human Activator Protein 2 (AP-2) (AID 2282932); conditions: HepG2 AP-2 cis-reporter, Attagene transcription factor profiling; actives raise or lower the signal
Outline: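 Liver-derived HepG2 line, cis-reporter system measuring endogenous factors; 24 h dosing; reporter mRNA detected by fluorescent RT-PCR and capillary electrophoresis.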

[8] = ATG_BRE_CIS: Attagene CIS-FACTORIAL HepG2 Assay for human Bone Morphogenetic Protein (BMP) Response Element (BRE) (AID 2282933); conditions: HepG2 BMP response element reporter, Attagene transcription factor profiling; actives raise or lower the signal
Outline: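 Multiplexed cis-reporter assay, HepG2, 24 h exposure. mRNA from reporter units quantified via RT-PCR/CE; DMSO baseline; bidirectional curve fit.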

[9] = target: Retinoic acid receptor alpha (Homo sapiens) (UniProt P10276); test: ATG_DR5_RAR_CIS: Attagene CIS-FACTORIAL HepG2 Assay for human Retinoic Acid Receptor Alpha (RARE), DR5 submotif (AID 2282934); conditions: HepG2 Attagene cis-factorial RARE DR5 reporter, mRNA; actives raise or lower the signal
Retinoic acid receptor alpha (Homo sapiens), sequence (P10276 whole entry, looked up): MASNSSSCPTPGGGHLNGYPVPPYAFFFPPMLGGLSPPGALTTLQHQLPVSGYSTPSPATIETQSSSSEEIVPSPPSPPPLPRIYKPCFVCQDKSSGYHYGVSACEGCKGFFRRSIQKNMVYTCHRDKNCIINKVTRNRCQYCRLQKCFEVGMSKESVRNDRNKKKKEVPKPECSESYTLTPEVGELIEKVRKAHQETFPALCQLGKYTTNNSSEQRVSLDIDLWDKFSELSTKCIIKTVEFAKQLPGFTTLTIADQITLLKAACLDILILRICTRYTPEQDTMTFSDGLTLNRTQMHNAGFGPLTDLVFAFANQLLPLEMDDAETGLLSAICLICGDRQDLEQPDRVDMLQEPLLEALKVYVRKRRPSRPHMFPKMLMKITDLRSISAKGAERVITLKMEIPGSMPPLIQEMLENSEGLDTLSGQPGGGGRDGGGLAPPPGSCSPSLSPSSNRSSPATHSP
Outline: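 Read-out: DR5-driven reporter transcript measured by RT-PCR, 6-FAM primer extension, HpaI digest and capillary electrophoresis. Human HepG2 liver cells carry transiently transfected cis-element reporter constructs; dosing lasts 24 h. Gain or loss of signal fitted against DMSO baseline.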

[10] = ATG_E_Box_CIS: Attagene CIS-FACTORIAL HepG2 Assay for human Enhancer Box (E-box) (AID 2282936); conditions: HepG2 E-box cis-reporter transcription, actives raise or lower the signal
Outline: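 In this cell-based setup, HepG2 cells bearing transfected promoter-driven reporter units were exposed to chemicals for 24 h; reporter transcripts were amplified, 6-FAM-labelled, cut with HpaI and sized by capillary electrophoresis.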

[11] = ATG_EGR_CIS: Attagene CIS-FACTORIAL HepG2 Assay for human Early Growth Response 1 (EGR1) (AID 2282938); conditions: HepG2 Attagene CIS-FACTORIAL EGR reporter mRNA; actives raise or lower the signal
Outline: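 After 24 h compound exposure, RNA from reporter-transfected HepG2 cells was reverse-transcribed, PCR-amplified, fluorescently labelled and resolved by capillary electrophoresis. EGR1 reporter transcript changes, up or down, were fitted against DMSO, reflecting endogenous transcription-factor activity.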

[12] = ATG_Ets_CIS: Attagene CIS-FACTORIAL HepG2 Assay for human Erythroblast Transformation Specific (ETS) (AID 2282941); conditions: HepG2 ETS cis-reporter transcription, actives raise or lower the signal
Outline: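 Bidirectional fit versus DMSO of reporter mRNA signal, detected by RT-PCR and capillary electrophoresis in HepG2 cells transiently transfected with cis-element reporters and dosed 24 h.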

[13] = target: Hepatocyte nuclear factor 3-beta (Homo sapiens) (UniProt Q9Y261); test: ATG_FoxA2_CIS: Attagene CIS-FACTORIAL HepG2 Assay for human Forkhead box A2 (FOXA2) (AID 2282942); conditions: HepG2 cis-reporter transcription factor activity, 24 h; actives raise or lower the signal
Hepatocyte nuclear factor 3-beta (Homo sapiens), sequence (Q9Y261 whole entry, looked up): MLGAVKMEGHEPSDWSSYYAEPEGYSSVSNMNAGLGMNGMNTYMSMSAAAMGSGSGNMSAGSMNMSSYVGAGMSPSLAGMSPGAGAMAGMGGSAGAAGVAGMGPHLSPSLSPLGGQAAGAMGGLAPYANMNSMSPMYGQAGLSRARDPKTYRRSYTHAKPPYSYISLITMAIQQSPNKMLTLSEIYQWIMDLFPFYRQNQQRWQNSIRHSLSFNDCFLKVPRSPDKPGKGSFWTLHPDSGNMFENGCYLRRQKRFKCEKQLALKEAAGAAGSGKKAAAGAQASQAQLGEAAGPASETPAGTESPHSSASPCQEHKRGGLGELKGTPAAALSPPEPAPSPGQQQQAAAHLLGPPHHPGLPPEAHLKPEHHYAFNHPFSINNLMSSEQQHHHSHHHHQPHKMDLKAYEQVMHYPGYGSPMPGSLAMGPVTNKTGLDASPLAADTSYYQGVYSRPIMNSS
Outline: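 Endogenous transcription factor activity is captured via cis-element-driven reporter transcripts in transfected HepG2. Total RNA taken at 24 h post-dosing; labelled RT-PCR products resolved by capillary electrophoresis. Gain or loss fitted versus DMSO.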

[14] = ATG_FoxO_CIS: Attagene CIS-FACTORIAL HepG2 Assay for human Forkhead box O (FoxO) (AID 2282943); conditions: HepG2 Attagene cis-reporter, FoxO element, mRNA; actives raise or lower the signal
Outline: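 Read-out: fluorescence of 6-FAM-labelled reporter cDNA fragments resolved by capillary electrophoresis. Transiently transfected HepG2 cells were dosed for 24 h; activity fitted in both directions relative to DMSO controls.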

[15] = ATG_GATA_CIS: Attagene CIS-FACTORIAL HepG2 Assay for human GATA Binding Protein (AID 2282944); conditions: HepG2 GATA cis-element reporter, Attagene multiplex mRNA; actives raise or lower the signal
Outline: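 After transfecting HepG2 cells with multiple cis-regulated reporter units, chemicals are dosed for 24 h; isolated RNA undergoes RT-PCR and fluorescent labeling before capillary electrophoresis, with activity expressed against DMSO.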

[16] = ATG_GLI_CIS: Attagene CIS-FACTORIAL HepG2 Assay for human Zinc Finger Protein GLI1 (AID 2282945); conditions: HepG2, Attagene cis-factorial reporter mRNA, GLI element; actives raise or lower the signal
Outline: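 Transiently transfected HepG2 cells report endogenous transcription factor activity via cis-element-driven reporter units. After 24 h compound exposure, reporter mRNA was measured by RT-PCR with capillary electrophoresis; bidirectional fitting against DMSO baseline.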

[17] = ATG_M_19_CIS: Attagene CIS-FACTORIAL HepG2 Assay for M19 Transcription Factor (Internal Marker) (AID 2282939); conditions: HepG2 Attagene CIS-FACTORIAL M19 internal marker reporter; actives raise or lower the signal
Outline: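 Signals come from fluorescence of labelled reporter-specific PCR fragments resolved by capillary electrophoresis, following 24 h treatment of HepG2 cells transfected with cis-promoter reporter units; activity was fitted in both directions relative to DMSO.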

[18] = target: Transcription factor E2F1 (Homo sapiens) (UniProt Q01094); test: ATG_E2F_CIS: Attagene CIS-FACTORIAL HepG2 Assay for human E2F Transcription Factor 1 (AID 2282935); conditions: HepG2 Attagene cis-reporter, E2F reporter RNA transcripts; actives raise or lower the signal
Transcription factor E2F1 (Homo sapiens), sequence (Q01094 whole entry, looked up): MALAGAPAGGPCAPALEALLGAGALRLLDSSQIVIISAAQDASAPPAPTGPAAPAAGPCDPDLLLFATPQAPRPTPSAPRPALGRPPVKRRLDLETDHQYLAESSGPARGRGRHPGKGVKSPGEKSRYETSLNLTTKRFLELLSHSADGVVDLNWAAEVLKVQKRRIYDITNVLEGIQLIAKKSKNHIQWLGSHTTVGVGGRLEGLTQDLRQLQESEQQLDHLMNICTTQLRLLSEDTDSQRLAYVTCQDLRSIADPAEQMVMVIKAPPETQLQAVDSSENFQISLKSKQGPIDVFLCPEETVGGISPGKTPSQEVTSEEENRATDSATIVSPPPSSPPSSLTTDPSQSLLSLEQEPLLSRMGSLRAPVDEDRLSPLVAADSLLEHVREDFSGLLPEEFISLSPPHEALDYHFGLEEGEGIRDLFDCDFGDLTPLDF
Outline: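 Liver-derived HepG2 cells expressing transfected promoter-driven reporter units received test chemical for 24 hours. Signal gains or losses were fitted bidirectionally against DMSO.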

[19] = ATG_ERE_CIS: Attagene CIS-FACTORIAL HepG2 Assay for Estrogen Response Element (ERE) (AID 2282940); conditions: HepG2 ERE cis-reporter, Attagene RNA transcript; actives raise or lower the signal
Outline: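 Fluorescence of capillary-separated, FAM-labelled reporter cDNA fragments indicates reporter mRNA levels in HepG2 cells exposed to chemicals for 24 h. Transient transfection with cis-regulated units; data fitted in both directions against DMSO.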

[20] = ATG_M_61_CIS: Attagene CIS-FACTORIAL HepG2 Assay for M61 Transcription Factor (Internal Marker) (AID 2282937); conditions: HepG2 Attagene CIS-FACTORIAL M61 internal marker reporter; actives raise or lower the signal
Outline: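 Readout is reporter mRNA by RT-PCR, fluorescent primer extension and capillary electrophoresis, with gain or loss fitted relative to DMSO. Transfected HepG2 cells carrying endogenous-TF-driven cis reporters were exposed to chemicals for 24 hours.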

Measured: AC50

C1N2CN3CN1CN(C2)C3
not listed: [17] | [18] | [19] | [20]
inactive: all other assays above

CN(C)c1ccc(Cc2ccc(N(C)C)cc2)cc1
active: [3] 70.4 µM | [6] 65 µM | [8] 61.9 µM | [10] 31.1 µM | [11] 25.6 µM
not listed: [17] | [18] | [19] | [20]
inactive: all other assays above

CC1=CC(=O)CC(C)(C)C1
not listed: [17] | [18] | [19] | [20]
inactive: all other assays above

O=C(OC[C@H]1O[C@@H](OC(=O)c2cc(O)c(O)c(OC(=O)c3cc(O)c(O)c(O)c3)c2)[C@H](OC(=O)c2cc(O)c(O)c(OC(=O)c3cc(O)c(O)c(O)c3)c2)[C@@H](OC(=O)c2cc(O)c(O)c(OC(=O)c3cc(O)c(O)c(O)c3)c2)[C@@H]1OC(=O)c1cc(O)c(O)c(OC(=O)c2cc(O)c(O)c(O)c2)c1)c1cc(O)c(O)c(OC(=O)c2cc(O)c(O)c(O)c2)c1
not listed: [18] | [19] | [20]
inactive: all other assays above

CCOCCOCCOCCO
not listed: [18] | [19] | [20]
inactive: all other assays above

CC[C@H](C)C(=O)O[C@H]1C[C@@H](C)C=C2C=C[C@H](C)[C@H](CC[C@@H]3C[C@@H](O)CC(=O)O3)[C@H]21
active: [4] 52.4 µM | [19] 8.11 µM
not listed: [9] | [20]
inactive: all other assays above

COC(=O)c1ccccc1O
active: [4] 26.1 µM
not listed: [17] | [18] | [20]
inactive: all other assays above

CC/C(=C\C(=N/O)C(N)=O)C(C)[N+](=O)[O-] (stereo unspecified)
not listed: [17] | [18] | [20]
inactive: all other assays above

O=C(O)CCN(C1(C(=O)NO)CCCC1)S(=O)(=O)c1ccc(Oc2ccc(F)cc2)cc1
not listed: [17] | [18] | [19]
inactive: all other assays above
